# The list is not random: actives were taken first. Their share in the collection is about 14%.
# Giardia FBPA inh – qHTS Assay for Inhibitors of Fructose-1,6-bisphosphate Aldolase from Giardia Lamblia. purified Giardia FBPA. Potency, µM (series often up to 59.6 µM), for inactives: at the top dose activity, negative = inhibition, usual class: inhibitors. 0.71% of 290,000 active. AID 2451, 2010; also: potency is read from the fitted curve at half-maximal effect; nearly all actives have a fitted effect of over 55% in size
# Target sequence (A8B2U2 whole entry, looked up): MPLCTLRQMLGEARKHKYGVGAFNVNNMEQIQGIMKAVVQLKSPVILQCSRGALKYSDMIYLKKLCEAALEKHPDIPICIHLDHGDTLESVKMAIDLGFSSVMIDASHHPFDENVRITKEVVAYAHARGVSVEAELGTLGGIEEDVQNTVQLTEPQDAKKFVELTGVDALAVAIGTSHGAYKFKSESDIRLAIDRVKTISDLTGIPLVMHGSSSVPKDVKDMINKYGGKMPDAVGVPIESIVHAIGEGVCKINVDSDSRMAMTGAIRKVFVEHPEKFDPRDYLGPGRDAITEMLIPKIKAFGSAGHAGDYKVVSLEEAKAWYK
#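 40 nM FBPA preincubated 10 min at RT with compound (up to 57.5 uM final), then substrate plus GAPDH/TPI/NAD/arsenate coupling and diaphorase/resazurin added. Fluorescence read after 20 min at RT, 525/598 nm.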
# Sm TGR inh – qHTS Assay for the Inhibitors of Schistosoma Mansoni Peroxiredoxins; Schistosoma mansoni thioredoxin glutathione reductase (TGR), Q962Y6; purified TGR, DTNB reduction, TNB absorbance 405 nm; Potency, µM (top dose mostly 114 µM), inactives show at the top dose activity change, negative = inhibition, actives largely listed as inhibitors; 3% of 360,000 active; also: potency is read from the fitted curve at half-maximal effect; nearly all actives have a fitted effect of over 60% in size
#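 TGR 20 nM + NADPH 100 uM (dispensed conc.), cpd preinc 15 min RT; start with NADPH (500 uM addition) then DTNB (15 mM addition). Kinetic TNB absorbance, 405 nm filter. Four-parameter Hill fit across titration.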
# Pf growth 96h – Primary qHTS for delayed death inhibitors of the malarial parasite plastid, 96 hour incubation; AID 504834, 2011; 6.9% of 320,000 active; P. falciparum luciferase reporter growth, 96 h; Potency, µM (series often up to 28.7 µM), for inactives: at the highest dose activity change, negative = inhibition, usual class: inhibitors; also: potency is read from the fitted curve at half-maximal effect
#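 Erythrocytes infected with luciferase-expressing P. falciparum were dispensed at 2% hematocrit and 0.05% parasitemia (final), then incubated with compounds 96 hours at 37 C in 5% CO2. Luminescence after detection reagent addition reported growth.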
# HCMV antiviral – qHTS Assay for inhibitors of the human cytomegalovirus (HCMV); 4.5% of 410,000 active; HFF cells, HCMV-luciferase reporter, 72 h; hits give low values; activity change, negative = inhibition, % at 57.5 µM; AID 1259415, 2018; in the data active = activity change below about -60%; inconclusive = no clear call, values can overlap the other calls; inactive = above about -39%
#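 After 16 h attachment at 37C, HFF cells received test compound and HCMV-luciferase (1 PFU/cell); reporter luminescence read 72 h later, data normalized against buffer-only and known inhibitor Salinomycin.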
# Pf growth 48h – Primary qHTS for delayed death inhibitors of the malarial parasite plastid, 48 hour incubation | 5.9% of 310,000 active | Potency, µM (doses to about 28.7 µM), for inactives: top-dose activity change, negative = inhibition, usual class: inhibitors | AID 504832, 2011 | P. falciparum luciferase growth in erythrocytes, 48 h; also: potency is read from the fitted curve at half-maximal effect
#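 Cell-based growth assay: transgenic P. falciparum expressing firefly luciferase, cultured in red cells within RPMI 1640 containing 0.5% w/v Albumax, 24 mM bicarbonate and gentamycin. A drop in luciferase activity indicates inhibition.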
# Starred values were filed as active, the others as inactive; ? = inconclusive; . = no result given; [ ] = remark or other dose. Unless noted, calls follow the shape of the dose curve; as a rule, active = well fitted curve in the direction sought with a large enough effect; inconclusive = small, poorly fitted or top-dose-only effect, or another doubt; inactive = no such curve, though single readings can be large; an effect the other way counts as inactive or inconclusive. % is scaled to controls: 0 for no effect and ±100 for the full control effect.
SMILES,Giardia FBPA inh,Sm TGR inh,Pf growth 96h,HCMV antiviral,Pf growth 48h
Cc1ccc(/C(O)=C2\C(=O)C(=O)N(C)C2c2ccc(F)cc2)cc1 (stereo unspecified),-6.8%,-0.7%,?,14.3,63.8%
CCN(CC)S(=O)(=O)c1ccc(C(=O)Nc2cccc(C)c2)cc1,-7.7%,-1.1%,.,-26.3,?
Cc1ccc(C(=O)O)cc1NC(=S)NC(=O)c1ccc(-c2ccc(Cl)cc2)o1,-13.6%,10µM*,24.5%,11.6,16.7%
COc1cccc(CNC(=O)CCn2nc(C)c3c(C)n(-c4ccccc4)nc3c2=O)c1,.,3.5%,.,-1.1,.
CCCn1c(NC(=O)c2ccc([N+](=O)[O-])o2)nc2ccccc21,.,-33.0%,?,-62.8*,?
C=CCSc1nc(N)c2c3c(sc2n1)CN(C)CC3,-26.9%,53.4%,2.08µM*,-27.1,?
CC1=CC2C(C(O)CC3(C)C2CC(C)C32OCOC23COCO3)C2(C)C/C(=C\O)C(=O)C=C12 (stereo unspecified),.,.,.,-98.9*,.
COc1ccc(N(C(=O)c2ccco2)C(C(=O)NC2CCCCC2)c2cccs2)cc1OC (stereo unspecified),3.2%,-8.0%,84.7%,-2.1,?
Cc1ccc(NC(=O)NNC(=O)Cn2nc(-c3ccccc3)c(-c3ccccc3)c(C#N)c2=O)cc1,14.5%,19.6%,?,-39.6,?
COC(=O)[C@]12CCCCC=C1N(Cc1ccc3c(c1)OCO3)C(=O)[C@H](CC(=O)NCc1cccc3ccccc13)C2,.,.,.,-61.0*,.
CCOc1ccc(C(=O)CC(NCc2cccs2)C(=O)O)cc1 (stereo unspecified),-4.4%,6.31µM*,-0.3%,10.5,?
O=C(C[n+]1cc(-c2ccc(Cl)c(Cl)c2)n2c1CCC2)N1c2ccccc2Sc2ccccc21,2.3%,-5.0%,?,-23.9,2.62µM*
CCOC(=O)c1c(C)[nH]c(C)c1C(=O)COC(=O)/C=C/c1ccco1,.,31.6µM*,-5.8%,69.9,?
C=CCn1c(SCc2c(C)noc2C)nc2sc3c(c2c1=O)CCCC3,-0.9%,-20.9%,2.08µM*,-12.0,13.1µM*
Nc1nc2ccccc2n1/N=C/c1ccc([N+](=O)[O-])s1,4.2%,-25.6%,1.47µM*,?,?
Cc1ccc2c(c1)N(CC(=O)NCCCN1C(C)CCCC1C)C(=O)c1cccnc1O2 (stereo unspecified),2.2%,-9.7%,?,10.0,5.3%
CCn1c(SCC(=O)Nc2sc3c(c2C#N)CCCC3)nnc1-c1ccco1,0.4%,?,.,1.8,28.2%
COc1ccc(C(=O)C[n+]2cc(-c3ccc(OC)cc3)n3c2CCCC3)cc1,4.6%,-17.2%,1.47µM*,-66.9*,1.17µM*
COCCCNC(=S)N1CCN(C(c2ccccc2)c2ccccc2)CC1,4.5%,-0.5%,-7.6%,-24.8,13.1µM*
COc1ccc([C@H]2CC(=O)C=C(c3cccc(Cl)c3O)C2)cc1OC,.,0.1%,9.28µM*,-1.9,?
O=S(=O)(C/C(=C/CO)S(=O)(=O)c1ccccc1)c1ccccc1,0.3%,4.47µM*,?,-105.9*,?
O=S(=O)(c1ccc(Cl)cc1)c1nc(-c2ccco2)oc1N1CCOCC1,-11.9%,-27.9%,10.2%,0.0,-6.9%
O=C(CSc1nnnn1C1CCCCC1)NCc1ccco1,0.3%,28.2µM*,?,16.2,13.3%
CCN(CC)CCCN(C(=O)c1ccco1)c1nc(-c2ccc(C)cc2)cs1,-5.4%,-4.1%,60.3%,?,?
COc1cccc(/C=N/Nc2nc3ccccc3[nH]2)c1O,-17.1%,16.0%,2.33µM*,-99.2*,?
SMILES,Giardia FBPA inh,Sm TGR inh,Pf growth 96h,HCMV antiviral,Pf growth 48h
COCCCn1c(SCc2ccc(OC)cc2)nc2cc(OC)c(OC)cc2c1=N,-0.4%,-19.5%,?,-0.3,?
CO[C@@H]1COC(=O)[C@@H](CCSC)NC(=O)C/C=C\[C@@H](C)COC(=O)CCC[C@H]1C,1.0%[12.9 µM],.,.,.,.
Cc1ccc(C(=O)N(CC(=O)NC2CCCC2)c2ccc3c(c2)OCCO3)s1,4.2%,-2.1%,13.1µM*,-18.4,-15.1%
Oc1cccc2ccc(/C=C/c3ccccc3Br)nc12,29.3%,-10.3%,?,-87.0*,0.0%
Cc1ccc(OCC(=O)NNC(=O)c2cc3ccccc3o2)cc1,2.6%,7.2%,?,11.5,-11.5%
CCn1cc(C(=O)N2CCCC(C(=O)c3cccc(C(F)(F)F)c3)C2)cn1 (stereo unspecified),.,.,.,-28.6,.
Cc1cc(N(C)Cc2ccccc2)nc2cc(O)ccc12,-0.4%,2.6%,3.1%,-36.5,1.65µM*
CC(=O)n1cc([C@H]2C=C(C(=O)NCc3ccccc3)O[C@@H](OCc3ccc(CO)cc3)C2)c2ccccc21,?,?,2.08µM*,-15.3,?
c1cnc2c(c1)ncc1cscc12,1.9%,-2.3%,0.0%,-22.1,0.5%
O=C(C1=C(O)C(=O)N(Cc2ccco2)C1c1cccnc1)c1cc2ccccc2o1 (stereo unspecified),11.5%,25.1µM*,-10.7%,0.5,7.1%
CCOc1ccc(C(C)NC(=S)NC2CCCCC2)cc1OCC (stereo unspecified),-1.2%,3.3%,?,-19.7,0.0828µM*
COc1ccc(NC(=O)Cc2nn(C)c(=O)c3ccccc23)c2ncccc12,-7.5%,2.3%[11.4 µM],.,.,.
O=C(NCc1ccco1)/C(=C/C=C\c1ccccc1)NC(=O)c1ccc(Br)o1,-1.5%,0.1%,20.1%,-69.1*,?
CC(C)CC(NC(=O)C(NC(=O)OC(C)(C)C)C(C)C)C(N)=O (stereo unspecified),0.6%,0.0%,8.9%,-8.6,0.0%
COc1cc(OC)c(NC(=O)CCNS(=O)(=O)c2ccc3c(c2)CC(C)N3C(C)=O)cc1Cl (stereo unspecified),-4.4%,-1.3%,321.7%,5.9,-26.8%
CCOC(=O)c1cnc2cc(C(F)(F)F)ccc2c1Nc1ccc(F)cc1F,.,-2.4%,.,6.7,.
CCN1CCN(CCCNC(=O)c2cc3c(s2)-c2c(C)cccc2OC3)CC1,.,-7.5%,.,-1.7,.
O=C(O)c1ccc(-n2cc(-c3cc4ccccc4oc3=O)[nH]c2=S)cc1,-20.7%,?,0.165µM*,-64.3*,126.9%
COc1cc2c3nc4n(c(=O)c3n(CC(=O)NCC3CCCO3)c2cc1OC)CCS4 (stereo unspecified),10.4%,141.2%,1.5%,-91.5*,0.9%
Cc1noc(C)c1COc1ccccc1C(=O)N1CCN(S(=O)(=O)c2cccc(Cl)c2)CC1,.,-3.2%,-25.1%,4.4,?
CNC(=S)N(Cc1cc2ccc(OC)cc2[nH]c1=O)CC1CCCO1 (stereo unspecified),-9.2%,.,13.1µM*,67.7,-22.6%
Cc1cc(C)nc(NNS(=O)(=O)c2ccc(F)c(Cl)c2)n1,.,3.1%,1.3%,-10.4,?
Cc1cc(C)nc(S/C=C/C(=O)c2ccccc2F)n1,3.1%,0.562µM*,84.2%,-28.1,133.8%
COC(=O)c1ccccc1NC(=O)CS(=O)(=O)Cc1nc(-c2ccc(C)cc2)oc1C,3.5%,25.1µM*,-2.6%,-4.2,.
O=C(CCC(=O)Nc1ccc(F)cc1)N/N=C/c1ccncc1,-10.0%,0.9%,-25.6%,-24.8,2.3%
CC(=O)c1cc(-c2ccccc2)n(CC(=O)N2CCN(C3CCCC3)CC2)c1C,2.4%,39.8µM*,-20.6%,-7.8,?

# Compound activity from PubChem BioAssay.
